CYP2C19 inhib = blockers of cytochrome P450 2C19 activity – biochemical, luminescence, ADME assay, primary screen; inhibition, % at 5 µM; P33261; AID 778, 2007; actives 21% (n = 96,000); CYP2C19 Supersomes, luciferin-H EGE luminescence, 30 min;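 active means CYP2C19 inhibition above a set limit at 5 µM in the primary screen, cut at about 50% in these data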;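 further: plate controls were negative control wells for no effect and 2.5 mM tranylcypromine positive control for full effect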
Pyk2 oligo antag = antagonists of Pyk2 self-association, primary screen, Q293 cells, FERM NanoBiT luminescence, HTS; z-score (the deposit names both 25 µM and 10 µM); AID 1347419, 2020; stronger effect = lower value; actives 0.83% (n = 99,000);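 active means Z-score of -3 or lower, scaled per plate to the spread of control and sample wells; inactive means z-score above -3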;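 further: negative z-score means lost luminescence so less FERM oligomerization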
Target sequence (Q14289 whole entry, looked up): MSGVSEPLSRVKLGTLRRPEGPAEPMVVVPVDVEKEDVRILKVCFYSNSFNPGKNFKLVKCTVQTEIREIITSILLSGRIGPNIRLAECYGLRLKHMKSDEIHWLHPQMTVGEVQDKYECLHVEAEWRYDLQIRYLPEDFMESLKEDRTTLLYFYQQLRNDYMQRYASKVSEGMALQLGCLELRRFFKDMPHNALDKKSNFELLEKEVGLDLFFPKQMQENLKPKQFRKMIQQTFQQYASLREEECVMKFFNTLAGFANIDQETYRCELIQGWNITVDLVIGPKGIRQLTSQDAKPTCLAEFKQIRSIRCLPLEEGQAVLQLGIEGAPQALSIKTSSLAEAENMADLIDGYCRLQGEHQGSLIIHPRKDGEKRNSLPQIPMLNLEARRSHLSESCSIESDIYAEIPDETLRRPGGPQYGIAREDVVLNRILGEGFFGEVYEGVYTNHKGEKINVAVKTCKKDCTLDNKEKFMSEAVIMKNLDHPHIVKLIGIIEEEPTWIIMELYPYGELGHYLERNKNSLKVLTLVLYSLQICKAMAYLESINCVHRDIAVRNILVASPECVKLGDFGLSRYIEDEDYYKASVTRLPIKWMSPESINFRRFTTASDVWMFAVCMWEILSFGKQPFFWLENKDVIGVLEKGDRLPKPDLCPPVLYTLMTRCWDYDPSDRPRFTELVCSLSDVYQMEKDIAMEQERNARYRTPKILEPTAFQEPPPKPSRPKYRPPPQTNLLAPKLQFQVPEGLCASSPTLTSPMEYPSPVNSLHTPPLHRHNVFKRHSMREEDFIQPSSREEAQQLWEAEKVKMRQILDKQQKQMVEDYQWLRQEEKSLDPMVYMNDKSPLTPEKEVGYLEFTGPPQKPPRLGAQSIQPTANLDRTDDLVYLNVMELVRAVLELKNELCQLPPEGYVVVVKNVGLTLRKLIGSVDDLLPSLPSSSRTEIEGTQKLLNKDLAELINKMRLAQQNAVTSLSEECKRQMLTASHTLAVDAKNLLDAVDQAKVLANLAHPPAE
CYP2C9 inhib = blockers of cytochrome P450 2C9 activity – biochemical, luminescence, ADME assay, primary screen; CYP2C9 Supersomes, luciferin-H conversion; actives 20% (n = 96,000); P11712; inhibition, % at 5 µM;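 active means blocking of liver enzyme CYP2C9 beyond about 50% at 5 µM, limit read from the data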
CYP2C19 activ = human CYP2C19 activators, primary screen, biochemical, luminescence. activation factor at 5 µM. Cytochrome P450 2C19 (Homo sapiens), P33261. 96,000 tested, under 10 active. recombinant CYP2C19, luciferin-H EGE luminescence; stronger effect = higher value; 0 = fully inhibited enzyme, 1 = untreated enzyme;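 active means activation factor of at least 2 at 5 µM in the primary screen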;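 further: 0 = wells with 2.5 mM tranylcypromine and 1 = vehicle-only wells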
CYP2C9 act = human CYP2C9 activators, primary screen, biochemical, luminescence; Cytochrome P450 2C9 (Homo sapiens), P11712; recombinant CYP2C9, luciferin-H conversion; stronger effect = higher value; factor 1 = untreated enzyme, 0 = blocked; activation factor at 5 µM; actives 1.4% (n = 96,000); AID 1024, 2008;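 active means activation factor of 2 or more for CYP2C9 at a 5 µM dose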;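 further: 0 = sulfaphenazole-blocked wells and 1 = vehicle-only wells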
Active calls of the source: *; / = not tested or not shown. The list is not random: actives were taken first. Their share in the collection is about 28%.

SMILES	CYP2C19 inhib	Pyk2 oligo antag	CYP2C9 inhib	CYP2C19 activ	CYP2C9 act
Cc1ccccc1-c1nc(CN2CCC(C(=O)NCCC3=CCCCC3)CC2)c(C)o1	2	1.2	-14	1	1.1
CCCc1[nH]nc2c1C(CCC)C(C#N)=C(N)O2 (stereo not drawn)	62*	1.4	6	0.4	0.9
CCOC(=O)/C(C#N)=C\c1ccc(OCC(=O)Nc2ccc(C)cc2C)c(OC)c1	78*	-0.21	27	0.2	0.7
Cc1nnc(SCC(=O)N2CC(=O)Nc3ccccc32)n1C	4	-0.13	1	1	1
CCOC(=O)c1c(-c2ccccc2)csc1NC(=O)C1CCCO1 (stereo not drawn)	-4	-2.4	16	1	0.8
CC1(C)C(=O)Nc2ccccc2N1C(=O)COC(=O)C12CC3CC(CC(O)(C3)C1)C2	0	-0.14	6	1	0.9
CCCCOn1c(C)c(C(=O)OCC)c2c3no[n+]([O-])c3ccc21	45	0	62*	0.6	0.4
CCCOc1cccc(C2/C(=C(/O)c3ccncc3)C(=O)C(=O)N2CCCN(C)C)c1 (stereo not drawn)	7	/	-6	0.9	1.1
OCCc1ccc(-c2ccc(Cl)cc2)o1	47	1.4	45	0.5	0.5
CC(=O)Nc1ccc(C(=O)CSc2nnc3scc(-c4ccccc4)n23)cc1	34	0.62	58*	0.7	0.4
CC(=O)NC(CC(C)C)C(=O)NC(=O)NCc1ccccc1 (stereo not drawn)	20	-0.39	-5	0.8	1.1
CC(=O)Nc1ccc(S(=O)(=O)NCc2csc(C)n2)cc1	/	0.37	/	/	/
O=C(c1cc2ccccc2o1)N1CCN=C1SCc1cccc(F)c1	-8	/	-3	1.1	1
CCOC(=O)COc1c(OC)cc(Cl)cc1C1NC(=O)NC(C)=C1C(C)=O (stereo not drawn)	65*	-0.71	70*	0.4	0.3
Fc1ccc(CSc2nncn2NCc2ccc3c(c2)OCO3)cc1	93*	0.18	83*	0.1	0.2
c1ccc(OCc2nc(-c3cccs3)no2)cc1	74*	-0.3	62*	0.3	0.4
O=C(O)C1C2C=CC(C2)C1C(=O)OC1CC2CCC1C2 (stereo not drawn)	36	0.2	42	0.6	0.6
O=C(c1ccccc1)c1nn(-c2ccc(Cl)cc2)c(=O)cc1C(F)(F)F	75*	-0.45	53*	0.3	0.5
CCOc1ccc(-c2nnn(CC#N)n2)cc1OC	/	-0.15	/	/	/
O=C(Cc1c[nH]c2ccccc12)OCC(=O)c1ccccc1	23	-0.67	-120	0.8	2.2*
O=c1c([N+](=O)[O-])c(NC2CCCCC2)c2ccccc2n1-c1ccccc1	/	-3.7*	/	/	/
CCCCNC(=O)CN1C(=O)NC2NC(=O)NC21 (stereo not drawn)	-12	/	-11	1.1	1.1
COc1ccc(N2CCN(c3ncccn3)CC2)cc1	92*	-0.22	24	0.1	0.8
Cc1cccc(C)c1NC(=O)COC(=O)c1nonc1N	26	1.1	-12	0.7	1.1
Cc1ccc(-n2c(SCC(=O)Nc3cc(C)on3)nc3ccccc3c2=O)cc1	2	1.5	3	1	1
SMILES	CYP2C19 inhib	Pyk2 oligo antag	CYP2C9 inhib	CYP2C19 activ	CYP2C9 act
Cc1cc(C)n(-c2cc(N3CCN(S(=O)(=O)c4ccc(C)c(C)c4)CC3)ccc2[N+](=O)[O-])n1	10	-0.79	24	0.9	0.8
COc1ccc(OCCCC(=O)NC(C)c2ccccc2)cc1 (stereo not drawn)	57*	0.26	-36	0.4	1.4
O=C(c1cc(C2CC2)nc2ccccc12)N1N=C(C(F)F)CC1(O)C(F)F (stereo not drawn)	/	-0.21	/	/	/
Cc1cc(C)n(-c2nc3ccccc3nc2N2CCN(C(=O)c3ccc(Cl)cc3)CC2)n1	48	1.7	60*	0.5	0.4
CCS(=O)(=O)N1CCC(C(=O)Nc2cccc(C(C)=O)c2)CC1	70*	1	12	0.3	0.9
Cc1sc2nc(N)sc2c1C	-7	-0.03	-6	1.1	1.1
O=C(Nc1nncs1)C1c2ccccc2Oc2ccccc21	54*	-2.3	34	0.5	0.7
COc1ccc([N+](=O)[O-])cc1NC(=S)NC(NC(=O)C(c1ccccc1)c1ccccc1)C(Cl)(Cl)Cl (stereo not drawn)	16	-1.9	69*	0.8	0.3
COc1ccc(OC)c(C2C(C(=O)Nc3cccnc3)=C(C)NC3=C2C(=O)CCC3)c1 (stereo not drawn)	56*	0.42	98*	0.4	0
CCN(CC)S(=O)(=O)c1ccc(NC(=O)c2c(-c3ccccc3)noc2C)cc1	65*	/	46	0.4	0.5
Cc1ccc(C2CC(=O)N(c3ccc(F)cc3)C3=C2C(=O)CCC3)cc1 (stereo not drawn)	17	0.1	29	0.8	0.7
CN(C)C(=O)CSc1nnc2sc3ccccc3n12	2	0.4	-32	1	1.3
CCO/C=C/C(=O)N(C)CCC#N	-12	-0.03	-11	1.1	1.1
O=C(O)C1CC=CCC1C(=O)Nc1ccccc1Cl (stereo not drawn)	-10	1.5	-5	1.1	1
COc1ccc(C(=O)Cn2c3ccccc3n3nc(CCC(=O)O)c(=O)nc23)cc1OC	31	1.6	-11	0.7	1.1
CN(C)S(=O)(=O)c1cccc(CSc2cccc[n+]2[O-])c1	4	0.39	6	1	0.9
C#CCONC(=O)c1cc(OCC(F)(F)F)ccc1OCC(F)(F)F	61*	-0.67	21	0.4	0.8
CCOc1ccc(CCNC(=O)C2CCN(c3nnc(-n4cccc4)s3)CC2)cc1	-9	/	18	1.1	0.8
COc1cc(NC(=O)NCc2ccncc2)cc(OC)c1OC	62*	1.2	67*	0.4	0.3
Cc1nc(-c2ccccc2)cc(N2CCCC2)n1	51*	-0.19	30	0.5	0.7
CCC(CC)c1nc(NCCC(=O)O)c2ccccc2n1	-3	0.5	4	1	1
C=CCOC(=O)CC(NC(=O)c1ccccc1)c1ccccc1 (stereo not drawn)	96*	-0.08	94*	0	0.1
COc1cccc(C(=O)Nc2nnc(-c3cccs3)s2)c1	30	0.04	70*	0.7	0.3
COc1ccc(C(=O)N2CCN=C2SCc2cccnc2)cc1OC	83*	/	7	0.2	0.9
C1=CC2CC1CC2CN1CCN(Cc2ccccc2)CC1 (stereo not drawn)	53*	0.05	-8	0.5	1.1

Screening data as filed in PubChem.
